# Measured values published in PubChem BioAssay (NCATS).
# Values joined by “and” are separate entries in the source; they are usually repeats but may differ in a detail not shown here. Equal entries are not always repeated. Results filed as inconclusive are left out. A structure can be active in one record and inactive in another. Unmarked numbers belong to inactive results. Active and inactive are the calls of the source. Calls follow the shape of the dose curve; as a rule, active = well fitted curve in the direction sought with a large enough effect; inconclusive = small, poorly fitted or top-dose-only effect, or another doubt; inactive = no such curve, though single readings can be large; an effect the other way counts as inactive or inconclusive.
# What was measured:
# CRL-7250 = normal cell line; experiment: Cytotoxic Profiling of Annotated Libraries Using Quantitative High-Throughput Screening (AID 1296008); conditions: Five cell lines viability, CellTiter-Glo ATP luminescence, 48-72 h; max response: active compounds read low; also: nearly all actives have a fitted effect of over 60% in size
# In short: (§1)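 Cytotoxicity was measured as CellTiter-Glo ATP luminescence, read after 10 min at room temperature. Compound treatment of the cells lasted 48 or 72 hr at 37 degrees Celsius in a qHTS format.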
# HEK293 = experiment: as above; conditions: Five cell lines viability, CellTiter-Glo ATP luminescence, 48-72 h; max response: active compounds read low
# In short: as §1
# HaCat [1] = experiment: as above; conditions: Five cell lines viability, CellTiter-Glo ATP luminescence, 48-72 h; max response: active compounds read low
# In short: as §1
# NIH3T3 [2] = experiment: as above; conditions: Five cell lines viability, CellTiter-Glo ATP luminescence, 48-72 h; max response: active compounds read low
# In short: as §1
# MKL-1 = experiment: qHTS assay to identify novel small-molecules to repurpose for Merkel cell carcinoma treatment (AID 1296009); conditions: MCC and control cell lines, CellTiter-Glo viability, 72 h; series mostly up to 46 µM; also: nearly all actives have a fitted effect of over 60% in size
# In short: (§2)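 After compound transfer in DMSO, plates were kept 72 hr at 37 degree celsius. Luminescent ATP signal from CellTiter-Glo served as viability measure, normalized against DMSO and no-cell controls.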
# MKL-2 = experiment: as above; conditions: MCC and control cell lines, CellTiter-Glo viability, 72 h; series mostly up to 46 µM
# In short: as §2
# UISO = experiment: as above; conditions: MCC and control cell lines, CellTiter-Glo viability, 72 h; series mostly up to 46 µM
# In short: as §2
# WaGa = experiment: as above; conditions: MCC and control cell lines, CellTiter-Glo viability, 72 h; series mostly up to 46 µM
# In short: as §2
# KB-3-1 = experiment: Cytotoxic Profiling of Annotated Libraries Using Quantitative High-Throughput Screening (AID 1296008); conditions: Five cell lines viability, CellTiter-Glo ATP luminescence, 48-72 h; max response: active compounds read low; also: nearly all actives have a fitted effect of over 60% in size
# In short: as §1
# HACAT [3] = experiment: qHTS assay to identify novel small-molecules to repurpose for Merkel cell carcinoma treatment (AID 1296009); conditions: MCC and control cell lines, CellTiter-Glo viability, 72 h; series mostly up to 44.8 µM; also: nearly all actives have a fitted effect of over 60% in size
# In short: as §2
# HEK293T [4] = experiment: as above; conditions: MCC and control cell lines, CellTiter-Glo viability, 72 h; at 44.8 µM (top of the series) unless noted
# In short: as §2
# MCC-13 = experiment: as above; conditions: MCC and control cell lines, CellTiter-Glo viability, 72 h; series mostly up to 46 µM
# In short: as §2
# MCC-26 = experiment: as above; conditions: MCC and control cell lines, CellTiter-Glo viability, 72 h; series mostly up to 46 µM
# In short: as §2
# C33A = experiment: Primary qHTS to identify gynecologic anti-cancer compounds using libraries of approved drugs and bioactive compounds (AID 1345084); conditions: Gynecologic cancer cell panel viability, ATPlite luminescence, 48 h; series mostly up to 57.5 µM; also: nearly all actives have a fitted effect of over 55% in size
# In short: (§3)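 Measured: luminescence after ATPlite addition (15 min, RT). Exposure: 48 h, 37 C, 5% CO2.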
# CASKI = experiment: as above; conditions: Gynecologic cancer cell panel viability, ATPlite luminescence, 48 h; series mostly up to 57.5 µM
# In short: as §3
# Es-2 = experiment: as above; conditions: Gynecologic cancer cell panel viability, ATPlite luminescence, 48 h; series mostly up to 57.5 µM
# In short: as §3
# HeLa = experiment: as above; conditions: Gynecologic cancer cell panel viability, ATPlite luminescence, 48 h; series mostly up to 57.5 µM
# In short: as §3
# Hek293T [5] = experiment: as above; conditions: Gynecologic cancer cell panel viability, ATPlite luminescence, 48 h, control line for the selectivity index; series mostly up to 57.5 µM
# In short: as §3
# NIH3T3 [6] = experiment: qHTS assay to identify novel small-molecules to repurpose for Merkel cell carcinoma treatment (AID 1296009); conditions: MCC and control cell lines, CellTiter-Glo viability, 72 h; at 44.8 µM (top of the series) unless noted; also: nearly all actives have a fitted effect of over 60% in size
# In short: as §2
# CAOV3 = experiment: Primary qHTS to identify gynecologic anti-cancer compounds using libraries of approved drugs and bioactive compounds (AID 1345084); conditions: Gynecologic cancer cell panel viability, ATPlite luminescence, 48 h; series mostly up to 57.5 µM; also: nearly all actives have a fitted effect of over 55% in size
# In short: as §3
# % is scaled to controls: 0 for no effect and ±100 for the full control effect; potency is read from the fitted curve at half-maximal effect.
structure (smiles),measurement,setting,value
CN(C)CCCN=c1c2ccccc2n(C)c2[nH]c(=O)n(C)c(=O)c12,Potency,CRL-7250,11.8 µM (active)
same,Potency,HEK293,5.26 µM (active)
same,Potency,HaCat [1],18.7 µM (active)
same,Potency,NIH3T3 [2],23.5 µM (active)
same,Potency,MKL-1,10.5 µM (active)
same,Potency,MKL-2,14.8 µM (active)
same,Potency,UISO,20.9 µM (active)
same,Potency,WaGa,7.43 µM (active)
Cc1ccc(CN2CCNCC2)cc1NC(=O)CNc1ccc(F)c(F)c1,outcome,CRL-7250,inactive
same,outcome,HaCat [1],inactive
same,max response,KB-3-1,4%
same,outcome,KB-3-1,inactive
same,max response,NIH3T3 [2],-3.35% and 3.71%
same,Potency,HACAT [3],inactive
same,outcome,HEK293T [4],inactive
same,Potency,MCC-13,inactive
same,Potency,MCC-26,inactive
same,Potency,MKL-1,inactive
same,Potency,MKL-2,inactive
same,Potency,UISO,inactive
same,Potency,WaGa,inactive
same,Potency,C33A,inactive
same,Potency,CASKI,inactive
same,Potency,Es-2,inactive
same,Potency,HeLa,inactive
same,Potency,Hek293T [5],inactive
CC1(C)OC2=C(C(=O)c3ccccc3C2=O)[C@H](NCc2ccccc2)[C@H]1O,Potency,CRL-7250,16.6 µM (active)
same,Potency,HEK293,8.33 µM (active)
same,Potency,KB-3-1,9.35 µM (active)
same,Potency,NIH3T3 [2],11.8 µM (active)
same,Potency,MCC-13,10.5 µM (active)
same,Potency,MKL-1,3.32 µM (active)
Nc1nc(Nc2ccc(S(N)(=O)=O)cc2)nn1C(=O)c1c(F)cccc1F,Potency,CRL-7250,18.7 µM (active)
same,Potency,HEK293,5.9 µM (active) and 2.59 µM (active)
same,Potency,KB-3-1,3.26 µM (active)
same,Potency,NIH3T3 [2],10.5 µM (active) and 11.6 µM (active)
same,Potency,UISO,13.2 µM (active)
same,Potency,HeLa,22.4 µM (active)
Nc1cccc(-c2cc3c(Oc4cccc(O)c4)ncnc3[nH]2)c1,Potency,CRL-7250,14.8 µM (active)
same,Potency,HEK293,20.9 µM (active) and 18.4 µM (active)
same,Potency,HaCat [1],2.96 µM (active)
same,Potency,NIH3T3 [2],3.72 µM (active) and 4.61 µM (active)
same,Potency,MKL-1,inactive
same,Potency,UISO,inactive
same,Potency,C33A,inactive
same,Potency,Es-2,inactive
O=C(NC1CCNCC1)c1[nH]ncc1NC(=O)c1c(Cl)cccc1Cl,Potency,CRL-7250,0.332 µM (active)
same,Potency,HEK293,0.264 µM (active)
same,Potency,NIH3T3 [2],13.2 µM (active)
same,Potency,MKL-1,0.372 µM (active)
same,Potency,MKL-2,0.833 µM (active)
same,Potency,UISO,1.32 µM (active)
COC(=O)C[C@](O)(CCCC(C)(C)O)C(=O)O[C@@H]1C(OC)=C[C@]23CCCN2CCc2cc4c(cc2[C@H]13)OCO4,max response,CRL-7250,3.78%
same,max response,HEK293,-7.61%
same,outcome,HaCat [1],inactive
same,max response,NIH3T3 [2],2.2%
same,Potency,HACAT [3],inactive
same,Potency,MCC-13,inactive
same,Potency,MKL-1,inactive
same,Potency,MKL-2,inactive
same,Potency,UISO,inactive
same,Potency,WaGa,inactive
Nc1ccccc1NC(=O)c1ccc(CNc2nccc(-c3cccnc3)n2)cc1,Potency,CRL-7250,4.18 µM (active) and 5.17 µM (active)
same,Potency,HEK293,1.64 µM (active)
same,Potency,HaCat [1],3.72 µM (active)
same,Potency,KB-3-1,1.87 µM (active) and 2.06 µM (active)
same,Potency,MCC-13,5.26 µM (active)
same,Potency,MKL-1,2.35 µM (active)
same,Potency,MKL-2,1.48 µM (active)
same,Potency,UISO,2.35 µM (active)
same,Potency,WaGa,0.418 µM (active)
same,Potency,C33A,6.31 µM (active)
same,Potency,CASKI,8.91 µM (active)
same,Potency,Es-2,4.47 µM (active)
same,Potency,HeLa,0.891 µM (active)
COC(=O)[C@]12CCC(C)(C)C[C@@H]1[C@@H]1C(=O)C=C3[C@@]4(C)C=C(C#N)C(=O)C(C)(C)[C@@H]4CC[C@@]3(C)[C@]1(C)CC2,Potency,CRL-7250,4.69 µM (active)
same,Potency,HEK293,2.96 µM (active)
same,Potency,HaCat [1],4.18 µM (active)
same,Potency,KB-3-1,1.18 µM (active)
same,Potency,MCC-26,inactive
same,Potency,MKL-1,inactive
Cc1cccc(C=NNc2cc(N3CCOCC3)nc(OCCc3ccccn3)n2)c1,max response,CRL-7250,-4.72%
same,Potency,HEK293,5.9 µM (active)
same,max response,HaCat [1],-6.14%
same,Potency,MCC-13,inactive
same,Potency,MCC-26,inactive
same,Potency,MKL-1,20.9 µM (active)
same,Potency,MKL-2,16.6 µM (active)
same,Potency,WaGa,inactive
Cc1coc2c1C(=O)C(=O)c1c-2ccc2c1CCCC2(C)C,Potency,HEK293,9.2 µM (active)
same,max response,HaCat [1],-3.22%
same,outcome,HaCat [1],inactive
same,Potency,KB-3-1,16.4 µM (active)
same,max response,KB-3-1,-4.98%
same,max response,NIH3T3 [2],-27%
same,outcome,NIH3T3 [2],inactive
same,Potency,HACAT [3],inactive
same,Potency,MCC-13,inactive
same,Potency,MKL-1,inactive
same,Potency,MKL-2,inactive
same,outcome,NIH3T3 [6],inactive
same,Potency,UISO,inactive
same,Potency,WaGa,inactive
same,Potency,C33A,inactive
same,Potency,CAOV3,inactive
same,Potency,CASKI,inactive
same,Potency,Es-2,inactive
same,Potency,Hek293T [5],inactive
COc1cc2c(Oc3ccc(NC(=O)C4(C(=O)Nc5ccc(F)cc5)CC4)cc3F)ccnc2cc1OCCCN1CCOCC1,Potency,CRL-7250,10.5 µM (active) and 8.2 µM (active)
same,Potency,HaCat [1],4.18 µM (active) and 6.51 µM (active)
same,Potency,KB-3-1,1.32 µM (active) and 2.91 µM (active)
same,Potency,NIH3T3 [2],526 nM (active) and 731 nM (active)
same,Potency,MCC-13,14.8 µM (active)
same,Potency,MKL-1,4.69 µM (active)
same,Potency,UISO,6.62 µM (active)
same,Potency,Es-2,25.1 µM (active)
same,Potency,HeLa,6.31 µM (active)
same,Potency,Hek293T [5],7.94 µM (active)
CC=C1NC(=O)[C@H]2CSSCCC=C[C@H](CC(=O)N[C@H](C(C)C)C(=O)N2)OC(=O)[C@H](C(C)C)NC1=O,Potency,CRL-7250,0.0187 µM (active)
same,Potency,HaCat [1],0.0372 µM (active)
same,Potency,NIH3T3 [2],0.0469 µM (active)
same,Potency,MCC-13,0.235 µM (active)
same,Potency,MKL-2,0.0166 µM (active)
same,Potency,UISO,0.0166 µM (active)
same,Potency,WaGa,0.0264 µM (active)
CC(C)c1cnn2c(NCc3ccccc3)cc(N[C@@H](CO)[C@H](O)CO)nc12,Potency,CRL-7250,0.296 µM (active)
same,Potency,HaCat [1],469 nM (active) and 4.11 µM (active)
same,Potency,KB-3-1,0.731 µM (active)
same,Potency,NIH3T3 [2],935 nM (active) and 3.66 µM (active)
same,Potency,MCC-13,1.66 µM (active)
same,Potency,MKL-2,1.05 µM (active)
same,Potency,C33A,7.08 µM (active)
same,Potency,CASKI,4.47 µM (active)
same,Potency,Es-2,1.58 µM (active)
same,Potency,HeLa,2.82 µM (active)
same,Potency,Hek293T [5],1.41 µM (active)
